The source of these data is ChEMBL document CHEMBL1961873, “Compounds: GSK PKIS; Assays: Nanosyn kinase panel” (2012).

Assay [1] addresses Glycogen synthase kinase-3 beta (Homo sapiens) (UniProt P49841). Particulars: at 1 µM.
For assay [2], the target named is Homeodomain-interacting protein kinase 1 (Homo sapiens) (UniProt Q86Z02). The following applies: at 0.1 µM.
Assay [3] has the same target. Particulars: at 1 µM.
The target in assay [4] is T1, Homeodomain-interacting protein kinase 4 (Homo sapiens) (UniProt Q8NE63).
T1 sequence (whole entry): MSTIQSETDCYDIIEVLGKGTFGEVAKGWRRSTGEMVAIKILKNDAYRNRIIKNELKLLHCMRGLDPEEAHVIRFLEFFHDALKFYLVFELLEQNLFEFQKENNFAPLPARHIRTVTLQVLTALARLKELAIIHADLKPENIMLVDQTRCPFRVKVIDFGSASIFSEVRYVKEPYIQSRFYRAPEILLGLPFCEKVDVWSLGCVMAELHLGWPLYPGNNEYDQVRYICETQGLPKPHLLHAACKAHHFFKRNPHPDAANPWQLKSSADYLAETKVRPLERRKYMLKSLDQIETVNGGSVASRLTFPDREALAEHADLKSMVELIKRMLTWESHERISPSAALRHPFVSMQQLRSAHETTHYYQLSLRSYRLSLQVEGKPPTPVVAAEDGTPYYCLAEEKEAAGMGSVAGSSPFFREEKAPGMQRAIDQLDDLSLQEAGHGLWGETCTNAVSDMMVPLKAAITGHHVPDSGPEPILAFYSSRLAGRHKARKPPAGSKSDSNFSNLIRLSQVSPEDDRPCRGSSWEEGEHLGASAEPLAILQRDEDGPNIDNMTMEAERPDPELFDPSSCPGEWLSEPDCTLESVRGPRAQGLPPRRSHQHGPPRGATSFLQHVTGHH
The following applies: at 0.1 µM.

For assay [5], the target named is T1, Homeodomain-interacting protein kinase 4 (Homo sapiens). The following applies: at 1 µM.
Assay [6] concerns the target Mitogen-activated protein kinase 9 (Homo sapiens) (UniProt P45984). The following applies: at 0.1 µM.
Assay [7] shares this target. Particulars: at 1 µM.
Assay [8] concerns the target Mitogen-activated protein kinase 1 (Homo sapiens) (UniProt P28482). The following applies: at 0.1 µM.
The target is the same in assay [9]. Particulars: at 1 µM.
Assay [10] concerns the target Mitogen-activated protein kinase 3 (Homo sapiens) (UniProt P27361). Particulars: at 0.1 µM.
Assay [11] shares this target. The following applies: at 1 µM.
The target of assay [12] is SRSF protein kinase 3 (Homo sapiens) (UniProt Q9UPE1). The following applies: at 0.1 µM.
Assay [13] shares this target. Particulars: at 1 µM.
The target in assay [14] is Mitogen-activated protein kinase 14 (Homo sapiens) (UniProt Q16539). Particulars: at 0.1 µM.
The target is the same in assay [15]. The following applies: at 1 µM.
Assay [16] addresses Mitogen-activated protein kinase 11 (Homo sapiens) (UniProt Q15759). Particulars: at 0.1 µM.
The target is the same in assay [17]. Particulars: at 1 µM.
Assay [18] concerns the target T2, Mitogen-activated protein kinase 13 (Homo sapiens) (UniProt O15264).
T2 sequence (whole entry): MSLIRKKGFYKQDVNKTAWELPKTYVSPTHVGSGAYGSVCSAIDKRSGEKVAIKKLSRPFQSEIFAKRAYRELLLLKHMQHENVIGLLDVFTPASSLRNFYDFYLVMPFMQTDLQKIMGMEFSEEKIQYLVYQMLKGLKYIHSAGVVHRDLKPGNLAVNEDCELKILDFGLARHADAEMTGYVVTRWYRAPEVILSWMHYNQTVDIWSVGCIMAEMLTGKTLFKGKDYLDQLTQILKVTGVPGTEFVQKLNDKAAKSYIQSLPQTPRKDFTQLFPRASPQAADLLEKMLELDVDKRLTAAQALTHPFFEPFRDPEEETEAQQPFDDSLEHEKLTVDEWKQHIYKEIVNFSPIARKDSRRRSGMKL
Particulars: at 0.1 µM.

Assay [19] addresses T2, Mitogen-activated protein kinase 13 (Homo sapiens). The following applies: at 1 µM.
Assay [20] deals with T3, Mitogen-activated protein kinase 12 (Homo sapiens) (UniProt P53778).
T3 sequence (whole entry): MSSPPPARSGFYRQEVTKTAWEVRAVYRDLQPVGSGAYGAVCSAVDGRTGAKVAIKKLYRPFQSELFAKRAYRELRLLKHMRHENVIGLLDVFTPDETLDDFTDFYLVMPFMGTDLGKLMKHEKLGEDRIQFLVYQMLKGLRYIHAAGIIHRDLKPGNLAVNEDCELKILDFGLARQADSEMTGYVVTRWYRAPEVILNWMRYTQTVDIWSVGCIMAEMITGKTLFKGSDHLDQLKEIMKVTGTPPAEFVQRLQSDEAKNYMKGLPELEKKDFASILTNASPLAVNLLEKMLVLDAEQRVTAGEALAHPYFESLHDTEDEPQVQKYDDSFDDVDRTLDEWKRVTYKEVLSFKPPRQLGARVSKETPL
Particulars: at 0.1 µM.

Sequence of Mitogen-activated protein kinase 3 (Homo sapiens) (P27361 whole entry): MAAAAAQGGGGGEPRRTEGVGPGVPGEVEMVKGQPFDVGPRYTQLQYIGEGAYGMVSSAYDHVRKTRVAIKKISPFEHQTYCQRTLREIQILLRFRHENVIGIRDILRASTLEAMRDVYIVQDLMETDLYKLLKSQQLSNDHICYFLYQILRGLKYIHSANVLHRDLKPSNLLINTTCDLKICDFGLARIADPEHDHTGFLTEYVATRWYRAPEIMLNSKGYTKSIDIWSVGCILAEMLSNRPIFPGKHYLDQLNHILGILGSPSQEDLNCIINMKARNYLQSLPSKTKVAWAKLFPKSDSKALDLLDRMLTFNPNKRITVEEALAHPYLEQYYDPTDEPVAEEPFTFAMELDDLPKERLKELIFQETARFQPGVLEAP
Sequence of Mitogen-activated protein kinase 14 (Homo sapiens) (Q16539 whole entry): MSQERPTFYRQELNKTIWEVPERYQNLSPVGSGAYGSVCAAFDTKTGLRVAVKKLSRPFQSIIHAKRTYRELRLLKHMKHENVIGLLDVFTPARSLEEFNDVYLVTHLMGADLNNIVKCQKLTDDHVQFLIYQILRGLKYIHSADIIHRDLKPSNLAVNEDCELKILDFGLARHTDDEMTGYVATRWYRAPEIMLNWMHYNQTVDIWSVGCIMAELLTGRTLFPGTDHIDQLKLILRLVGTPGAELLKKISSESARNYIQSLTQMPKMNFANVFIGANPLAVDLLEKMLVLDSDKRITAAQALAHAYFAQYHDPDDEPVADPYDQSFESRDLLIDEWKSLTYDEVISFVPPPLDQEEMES
Sequence of Glycogen synthase kinase-3 beta (Homo sapiens) (P49841 whole entry, looked up): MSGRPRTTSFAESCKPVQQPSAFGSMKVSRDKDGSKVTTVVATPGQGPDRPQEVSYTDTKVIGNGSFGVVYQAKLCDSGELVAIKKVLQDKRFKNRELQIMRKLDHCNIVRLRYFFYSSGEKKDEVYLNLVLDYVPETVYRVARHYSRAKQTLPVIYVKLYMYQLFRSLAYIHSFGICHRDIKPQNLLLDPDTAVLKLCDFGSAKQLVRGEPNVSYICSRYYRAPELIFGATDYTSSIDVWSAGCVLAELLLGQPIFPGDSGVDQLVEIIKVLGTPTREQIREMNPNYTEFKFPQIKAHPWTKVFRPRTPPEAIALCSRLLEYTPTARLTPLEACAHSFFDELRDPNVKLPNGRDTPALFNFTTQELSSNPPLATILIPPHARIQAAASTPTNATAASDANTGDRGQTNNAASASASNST
Sequence of SRSF protein kinase 3 (Homo sapiens) (Q9UPE1 whole entry): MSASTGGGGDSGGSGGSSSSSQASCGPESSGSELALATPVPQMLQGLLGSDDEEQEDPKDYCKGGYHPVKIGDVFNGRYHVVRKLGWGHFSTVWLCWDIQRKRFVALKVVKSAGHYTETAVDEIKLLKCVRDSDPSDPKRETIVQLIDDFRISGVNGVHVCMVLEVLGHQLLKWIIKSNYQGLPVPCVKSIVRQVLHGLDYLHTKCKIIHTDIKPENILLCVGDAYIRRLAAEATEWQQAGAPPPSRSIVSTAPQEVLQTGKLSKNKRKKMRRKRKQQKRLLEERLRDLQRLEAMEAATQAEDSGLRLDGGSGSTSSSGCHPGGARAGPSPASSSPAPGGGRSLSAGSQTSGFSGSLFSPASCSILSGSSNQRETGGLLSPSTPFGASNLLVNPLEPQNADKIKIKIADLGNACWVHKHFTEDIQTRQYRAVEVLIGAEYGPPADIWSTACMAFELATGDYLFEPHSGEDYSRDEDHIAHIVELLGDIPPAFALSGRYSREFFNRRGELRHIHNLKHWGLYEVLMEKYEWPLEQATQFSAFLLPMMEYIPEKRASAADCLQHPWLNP
Sequence of Mitogen-activated protein kinase 1 (Homo sapiens) (P28482 whole entry): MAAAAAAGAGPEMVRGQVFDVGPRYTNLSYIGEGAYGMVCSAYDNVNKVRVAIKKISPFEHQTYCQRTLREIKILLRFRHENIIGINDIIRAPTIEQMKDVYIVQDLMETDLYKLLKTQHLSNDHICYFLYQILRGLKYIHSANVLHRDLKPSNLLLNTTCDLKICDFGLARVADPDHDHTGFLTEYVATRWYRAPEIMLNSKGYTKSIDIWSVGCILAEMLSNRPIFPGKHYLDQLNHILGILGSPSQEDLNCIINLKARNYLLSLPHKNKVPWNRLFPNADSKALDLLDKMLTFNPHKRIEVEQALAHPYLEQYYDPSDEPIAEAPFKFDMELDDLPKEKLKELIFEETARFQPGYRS
Sequence of Mitogen-activated protein kinase 11 (Homo sapiens) (Q15759 whole entry): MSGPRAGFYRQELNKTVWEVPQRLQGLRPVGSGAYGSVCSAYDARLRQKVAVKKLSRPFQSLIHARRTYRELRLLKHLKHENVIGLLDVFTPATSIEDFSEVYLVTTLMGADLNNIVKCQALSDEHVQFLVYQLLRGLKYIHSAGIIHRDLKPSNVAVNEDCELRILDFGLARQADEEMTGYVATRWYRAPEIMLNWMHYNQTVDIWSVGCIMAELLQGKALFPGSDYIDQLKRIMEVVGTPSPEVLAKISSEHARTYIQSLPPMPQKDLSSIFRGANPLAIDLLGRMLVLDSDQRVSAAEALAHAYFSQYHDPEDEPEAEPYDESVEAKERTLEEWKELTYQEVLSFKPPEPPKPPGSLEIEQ
Sequence of Mitogen-activated protein kinase 9 (Homo sapiens) (P45984 whole entry, looked up): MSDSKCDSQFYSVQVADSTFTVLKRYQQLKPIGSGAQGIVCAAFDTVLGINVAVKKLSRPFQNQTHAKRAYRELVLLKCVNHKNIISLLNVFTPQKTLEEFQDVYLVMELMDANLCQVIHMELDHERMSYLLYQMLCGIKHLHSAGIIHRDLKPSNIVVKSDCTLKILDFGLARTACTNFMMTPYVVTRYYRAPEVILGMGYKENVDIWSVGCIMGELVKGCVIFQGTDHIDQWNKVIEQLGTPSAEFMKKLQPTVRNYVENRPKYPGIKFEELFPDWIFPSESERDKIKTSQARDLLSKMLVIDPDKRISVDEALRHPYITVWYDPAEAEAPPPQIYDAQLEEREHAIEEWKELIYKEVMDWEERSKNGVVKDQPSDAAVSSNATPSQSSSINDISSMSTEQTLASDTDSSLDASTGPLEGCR
Sequence of Homeodomain-interacting protein kinase 1 (Homo sapiens) (Q86Z02 whole entry, looked up): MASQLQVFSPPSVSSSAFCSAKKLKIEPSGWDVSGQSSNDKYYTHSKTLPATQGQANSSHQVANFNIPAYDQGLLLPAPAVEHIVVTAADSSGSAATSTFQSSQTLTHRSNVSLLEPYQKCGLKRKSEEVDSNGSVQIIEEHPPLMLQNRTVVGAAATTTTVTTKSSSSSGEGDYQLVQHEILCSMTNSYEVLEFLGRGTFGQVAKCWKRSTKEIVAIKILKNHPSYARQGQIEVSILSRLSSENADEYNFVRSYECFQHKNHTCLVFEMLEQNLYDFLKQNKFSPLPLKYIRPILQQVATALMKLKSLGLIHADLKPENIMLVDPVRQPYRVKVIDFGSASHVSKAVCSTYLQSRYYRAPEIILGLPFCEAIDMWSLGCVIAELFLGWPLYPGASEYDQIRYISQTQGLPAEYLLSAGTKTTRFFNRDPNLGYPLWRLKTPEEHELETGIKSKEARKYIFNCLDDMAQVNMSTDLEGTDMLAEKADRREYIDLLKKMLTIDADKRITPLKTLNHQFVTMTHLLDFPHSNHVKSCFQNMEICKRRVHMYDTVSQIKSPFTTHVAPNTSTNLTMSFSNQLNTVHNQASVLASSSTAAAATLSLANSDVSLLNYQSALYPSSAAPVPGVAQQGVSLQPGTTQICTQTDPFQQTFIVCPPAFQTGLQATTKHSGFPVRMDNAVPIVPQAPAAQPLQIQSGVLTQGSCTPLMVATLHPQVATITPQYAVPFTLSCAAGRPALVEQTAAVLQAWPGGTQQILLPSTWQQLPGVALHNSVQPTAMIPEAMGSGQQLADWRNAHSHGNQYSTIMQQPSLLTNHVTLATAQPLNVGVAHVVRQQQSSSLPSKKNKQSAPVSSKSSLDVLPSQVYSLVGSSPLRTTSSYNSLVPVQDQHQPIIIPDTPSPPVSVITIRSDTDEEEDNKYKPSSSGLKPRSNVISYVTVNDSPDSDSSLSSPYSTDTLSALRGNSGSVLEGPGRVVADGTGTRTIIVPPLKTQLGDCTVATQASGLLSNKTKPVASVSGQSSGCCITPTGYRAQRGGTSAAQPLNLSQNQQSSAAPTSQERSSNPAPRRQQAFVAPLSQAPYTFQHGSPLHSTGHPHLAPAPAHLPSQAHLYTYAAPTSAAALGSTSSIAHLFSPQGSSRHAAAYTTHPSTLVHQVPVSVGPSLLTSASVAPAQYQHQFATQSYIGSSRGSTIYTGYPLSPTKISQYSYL

As for `COC(=O)Nc1nc2cc(Oc3ccc(NC(=O)Nc4cccc(C(=O)O)c4)cc3)ccc2[nH]1`, the inhibition was 2.13% in assay [1]; -2.08% in assay [2]; 0.32% in [3]; 0.29% in [4]; 3.06% in assay [5]; -0.11% in [6]. The inhibition in assay [7] is -0.13%; in [8], 0.56%; in assay [9], 0.1%; in [10], 0.92%; in assay [11], 2.25%; in assay [12] it was 1.98%. Besides, the inhibition in assay [13] is 3.99%; in assay [14], -1.1%; in assay [15] it was 1.12%; in assay [16], 0.94%; in assay [17], -1.18%; in assay [18] it was -0.17%. Moreover, the inhibition is -0.69% in [19] and 0.51% in [20].
As for `COc1cc(C)c(NC(=O)CN(C)C)cc1Nc1nc(Nc2cccc(F)c2C(N)=O)c2cc[nH]c2n1`, the inhibition in [1] was 0.98%; in [2], 13.9%; in assay [3] it was 60.6%; in assay [4], 15.9%; in [5] it was 63.4%; in assay [6], 3.11%. Besides, the inhibition in [7] came to 12.6%; in assay [8] it was 2.86%; in [9], 4.47%; in [10] it was 2.47%; in assay [11], 0.63%; in [12] it was 2.12%. Also, the inhibition was 7.69% in assay [13]; 1.35% in [14]; 5.59% in [15]; 3.27% in [16]; 3.23% in [17]; -0.43% in assay [18]. In addition, the results for the inhibition in assay [19] and in assay [20] were 1.87% and 0.52%, respectively.
Turning to `CC1=C(C(=O)Nc2ccc3[nH]ncc3c2)C(c2ccc(Cl)c(Cl)c2)CC(=O)N1` (stereo not given), the inhibition is 4.85% in assay [1]; 0.46% in assay [2]; -2.51% in assay [3]; 1% in [4]; 4.37% in assay [5]; 1.22% in assay [6]. Further, the inhibition in assay [7] was 2.79%; in assay [8], 3.85%; in assay [9], 27.4%; in assay [10], 2.47%; in assay [11], 14.6%; in assay [12] it was -0.02%. Further, the inhibition in [13] is 1.57%; in assay [14], 1.46%; in [15], 4.94%; in assay [16], 0.46%; in [17], 0.24%; in assay [18] it was -0.61%. Besides, the figures for the inhibition in assay [19] and in [20] were 2.05% and -0.46%, respectively.
Turning to `COc1cc2ncn(-c3cc(OCc4ccccc4Cl)c(C(N)=O)s3)c2cc1OC`, the inhibition in [1] was 9.93%; in assay [2] it was 0.06%; in assay [3], 5.3%; in [4] it was 7.28%; in assay [5], 45.1%; in assay [6], 2.23%. The inhibition was 4.49% in assay [7]; 0.95% in assay [8]; 1.08% in assay [9]; -0.15% in [10]; 1.75% in [11]; -0.61% in assay [12]. Also, the inhibition in [13] is -1.33%; in [14] it was 2.7%; in [15] it was 18.4%; in assay [16], 1.39%; in [17] it was 4.07%; in assay [18] it was 0.95%. The results for the inhibition in assay [19] and in [20] were 0.78% and 1.88%, respectively.
In the case of `COC(=O)Nc1nc2cc(Oc3cccc(NC(=O)Nc4cc(C(F)(F)F)ccc4F)c3)ccc2[nH]1`, the inhibition in assay [1] is 6.36%; in assay [2], -3.75%; in [3], -1.32%; in assay [4], -1.03%; in assay [5], 11.4%; in [6], 2.79%. The inhibition is 1.58% in assay [7]; -0.65% in assay [8]; 0.3% in assay [9]; -0.17% in assay [10]; 0.49% in assay [11]; -1.97% in assay [12]. In addition, the inhibition in assay [13] was -3.98%; in assay [14] it was 2.37%; in assay [15], 5.26%; in assay [16] it was 1.03%; in assay [17], 1.94%; in assay [18], -4.01%. Besides, the inhibition was -0.11% in assay [19] and 0.33% in [20].
`CS(=O)(=O)Nc1ccc(N/C=C2\C(=O)Nc3ccccc32)cc1`: the inhibition was 17.2% in assay [1]; -1.53% in assay [2]; 3.36% in assay [3]; 0.6% in assay [4]; 4.82% in assay [5]; 0.25% in assay [6]. Also, the inhibition in assay [7] is 5.63%; in [8], -4.34%; in assay [9], -2.51%; in [10], -0.36%; in [11], -3.47%; in assay [12] it was 1.49%. The inhibition in assay [13] was 0.17%; in assay [14] it was -4.68%; in assay [15], -2.23%; in assay [16] it was -0.39%; in [17] it was 3.42%; in [18], -3.94%. Moreover, the inhibition is -3.87% in assay [19] and -2.29% in [20].

In general, inhibition refers to the relative decrease from the control value, in per cent.
